Targets with a hit are over-represented here; the source holds about 7,900 in all. About 0.6% of all pairs of compound and target were hits.
Tests used:
Assay in all cases: log2 fold change, soluble protein after heating vs DMSO (PISA); higher = thermal stabilisation; K562 cells, 10 uM, 30 min; active = over 0.2 and 3.5 SD of the protein, either way, in both replicates (recomputed)
[1] = compound: Cc1ccc(NC(=O)c2ccc(CN3CC[C@H](N(C)C)C3)c(C(F)(F)F)c2)cc1Nc1nccc(-c2cncnc2)n1 [bafetinib]
Method in brief: (§1)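 K562 cells (2×10^6 cells/mL) were treated with 10 μM compound for 30 min, and aliquots were heated for 3 min over 48°C-58°C. Pooled aliquots were extracted in PBS with 0.5% NP-40 at 4°C, and the supernatant after 21,000xg for 90 min was measured by TMTpro 16plex LC-MS/MS with channel sums equalised. Reported thermal stability, relative to control samples and from duplicates, is a log2 fold change.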

[2] = compound: Cc1cccc(CC(=O)N2CCc3c2ccc(-c2cn(C)c4ncnc(N)c24)c3F)n1
Method in brief: as §1

[3] = compound: Cc1cn(-c2cc(NC(=O)c3ccc(C)c(Nc4nccc(-c5cccnc5)n4)c3)cc(C(F)(F)F)c2)cn1 [nilotinib]
Method in brief: as §1

[4] = compound: Cc1nc(Nc2n[nH]c3c2CN(C(=O)N[C@H](CN(C)C)c2ccccc2)C3(C)C)c2sccc2n1
Method in brief: as §1

[5] = compound: Cc1nc(Nc2ncc(C(=O)Nc3c(C)cccc3Cl)s2)cc(N2CCN(CCO)CC2)n1 [dasatinib]
Method in brief: as §1

[6] = compound: Cc1ncc(-c2ccnc(Nc3ccc(S(C)(=O)=O)cc3)n2)n1C(C)C
Method in brief: as §1

[7] = compound: Cn1cc(-c2ccc3c(c2)CCN3C(=O)Cc2cccc(C(F)(F)F)c2)c2c(N)ncnc21
Method in brief: as §1

[8] = compound: Cn1cc(-c2ccc3nnc(C(F)(F)c4ccc5ncccc5c4)n3n2)cn1
Method in brief: as §1

[9] = compound: Cn1cncc1[C@@](N)(c1ccc(Cl)cc1)c1ccc2c(c1)c(-c1cccc(Cl)c1)cc(=O)n2C [tipifarnib]
Method in brief: as §1

[10] = compound: FC(F)(F)c1ccc(/C=C/c2nc(COc3ccc(CCCCn4ccnn4)cc3)co2)cc1 [mubritinib]
Method in brief: as §1

[11] = compound: NC(=O)Nc1cc(-c2cccc(F)c2)sc1C(=O)N[C@H]1CCCNC1
Method in brief: as §1

[12] = compound: NC(=O)c1cnc(N[C@@H]2CCCC[C@@H]2N)nc1Nc1cccc(-n2nccn2)c1
Method in brief: as §1

[13] = compound: NC1(c2ccc(-c3nc4ccn5c(=O)[nH]nc5c4cc3-c3ccccc3)cc2)CCC1
Method in brief: as §1

[14] = compound: NCC(=O)Nc1ccc(-n2nc(C(F)(F)F)cc2-c2ccc3c(ccc4ccccc43)c2)cc1
Method in brief: as §1

[15] = compound: Nc1ccccc1NC(=O)c1ccc(CNC(=O)OCc2cccnc2)cc1 [entinostat]
Method in brief: as §1

[16] = compound: O=C(CCCCCCC(=O)Nc1ccccc1)NO [vorinostat]
Method in brief: as §1

[17] = compound: O=C(CCCCCCNC(=O)c1cnc(N(c2ccccc2)c2ccccc2Cl)nc1)NO [citarinostat]
Method in brief: as §1

[18] = compound: O=C(O)c1ccc2c(c1)nc(Nc1cccc(Cl)c1)c1ccncc12 [silmitasertib]
Method in brief: as §1

[19] = compound: O=C1NC(=O)C(c2cnc3ccccn23)=C1c1cn2c3c(cc(F)cc13)CN(C(=O)N1CCCCC1)CC2
Method in brief: as §1

[20] = compound: c1cc(OCCN2CCCCC2)cc(-c2n[nH]c3ccc(-c4nnc[nH]4)cc23)c1
Method in brief: as §1

Measured: log2 fold change

WDR37 isoform 2 (UniProt Q9Y2I8)
Chain of UniProt Q9Y2I8 (Q9Y2I8 whole entry, looked up): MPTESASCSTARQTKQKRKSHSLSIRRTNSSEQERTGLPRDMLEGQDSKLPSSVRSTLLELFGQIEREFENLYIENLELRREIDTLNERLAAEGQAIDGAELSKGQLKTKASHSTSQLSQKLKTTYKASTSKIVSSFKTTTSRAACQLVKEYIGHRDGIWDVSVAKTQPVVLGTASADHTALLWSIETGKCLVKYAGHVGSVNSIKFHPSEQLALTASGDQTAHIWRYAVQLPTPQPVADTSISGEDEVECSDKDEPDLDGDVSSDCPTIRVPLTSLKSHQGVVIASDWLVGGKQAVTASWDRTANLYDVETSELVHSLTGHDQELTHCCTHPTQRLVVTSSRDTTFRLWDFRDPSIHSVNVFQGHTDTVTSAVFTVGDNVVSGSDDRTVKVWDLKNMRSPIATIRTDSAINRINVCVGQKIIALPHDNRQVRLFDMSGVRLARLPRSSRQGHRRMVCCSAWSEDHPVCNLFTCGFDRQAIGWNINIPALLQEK
inactive: [1] 0.039 | [2] -0.093 | [3] -0.073 | [4] 0.039 | [5] 0.005 | [6] -0.05 | [7] -0.024 | [8] 0.017 | [9] 0.083 | [10] -0.021 | [11] -0.041 | [12] -0.01 | [13] -0.052 | [14] -0.08 | [15] -0.004 | [16] -0.068 | [17] -0.012 | [18] -0.059 | [19] 0.032 | [20] -0.162

TPM2 (UniProt P07951)
Chain of UniProt P07951 (P07951 whole entry, looked up): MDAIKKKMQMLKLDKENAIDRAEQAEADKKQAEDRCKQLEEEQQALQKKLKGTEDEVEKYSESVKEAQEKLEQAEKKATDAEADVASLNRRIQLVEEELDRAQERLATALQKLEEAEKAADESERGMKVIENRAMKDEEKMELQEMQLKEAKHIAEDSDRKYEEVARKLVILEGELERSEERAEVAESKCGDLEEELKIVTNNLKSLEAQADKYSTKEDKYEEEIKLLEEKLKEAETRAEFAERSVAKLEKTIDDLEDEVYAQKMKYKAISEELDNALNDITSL
inactive: [1] 0.034 | [2] 0.003 | [3] 0.126 | [4] -0.097 | [5] 0.072 | [6] 0.064 | [7] -0.019 | [8] -0.015 | [9] 0.086 | [10] 0.025 | [11] 0.119 | [12] 0.081 | [13] 0.157 | [14] 0.201 | [15] 0.077 | [16] -0.077 | [17] 0.103 | [18] -0.07 | [19] 0.162 | [20] 0.171

UBE2Q1 (UniProt Q7Z7E8)
Chain of UniProt Q7Z7E8 (Q7Z7E8 whole entry, looked up): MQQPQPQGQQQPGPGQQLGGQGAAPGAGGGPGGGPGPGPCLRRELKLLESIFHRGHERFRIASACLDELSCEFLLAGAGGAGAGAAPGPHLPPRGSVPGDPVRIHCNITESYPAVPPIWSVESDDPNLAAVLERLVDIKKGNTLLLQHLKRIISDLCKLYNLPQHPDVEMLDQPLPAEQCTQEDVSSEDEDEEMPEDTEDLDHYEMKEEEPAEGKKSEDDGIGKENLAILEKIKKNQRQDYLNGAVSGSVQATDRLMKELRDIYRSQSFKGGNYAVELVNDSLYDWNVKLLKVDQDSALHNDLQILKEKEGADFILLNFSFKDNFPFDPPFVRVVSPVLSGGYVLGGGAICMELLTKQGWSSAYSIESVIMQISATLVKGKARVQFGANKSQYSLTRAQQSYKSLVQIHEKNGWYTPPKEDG
inactive: [1] -0.029 | [2] 0.015 | [3] -0.134 | [4] -0.103 | [5] -0.101 | [6] -0.046 | [7] -0.012 | [8] 0.027 | [9] -0.103 | [10] 0.006 | [11] -0.01 | [12] -0.059 | [13] -0.084 | [14] -0.012 | [15] 0.03 | [16] 0.084 | [17] 0.029 | [18] 0.074 | [19] -0.035 | [20] -0.035

TUBAL3 (UniProt A6NHL2)
Chain of UniProt A6NHL2 (A6NHL2 whole entry, looked up): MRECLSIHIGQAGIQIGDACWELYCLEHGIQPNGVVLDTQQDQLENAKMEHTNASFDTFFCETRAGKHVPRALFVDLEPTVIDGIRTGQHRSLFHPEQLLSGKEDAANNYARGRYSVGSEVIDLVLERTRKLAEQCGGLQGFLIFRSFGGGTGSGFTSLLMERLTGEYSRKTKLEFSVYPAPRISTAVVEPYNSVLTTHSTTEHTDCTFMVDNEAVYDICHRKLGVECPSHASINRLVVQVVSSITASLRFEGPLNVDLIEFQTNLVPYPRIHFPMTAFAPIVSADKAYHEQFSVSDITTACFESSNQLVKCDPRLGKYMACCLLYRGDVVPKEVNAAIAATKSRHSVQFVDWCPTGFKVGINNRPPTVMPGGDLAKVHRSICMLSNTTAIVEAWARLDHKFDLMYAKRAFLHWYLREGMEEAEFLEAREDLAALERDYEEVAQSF
inactive: [1] 0.167 | [2] 0.049 | [3] -0.144 | [4] 0.027 | [5] 0.051 | [6] -0.029 | [7] 0.005 | [8] -0.095 | [9] -0.097 | [10] -0.01 | [11] 0 | [12] -0.082 | [13] -0.006 | [14] 0.031 | [15] 0.061 | [16] 0.037 | [17] -0.06 | [18] 0.087 | [19] 0.059 | [20] -0.291

VPS28 (UniProt Q9UK41)
inactive: [1] -0.017 | [2] -0.021 | [3] -0.153 | [4] -0.063 | [5] -0.209 | [6] -0.019 | [7] 0.01 | [8] 0.006 | [9] -0.051 | [10] 0.046 | [11] -0.059 | [12] -0.079 | [13] -0.177 | [14] -0.055 | [15] 0.064 | [16] 0.052 | [17] 0.122 | [18] 0.058 | [19] -0.001 | [20] -0.012

TRIP10 isoform 2 (UniProt Q15642)
active: [14] -0.849
inactive: [1] -0.019 | [2] 0.026 | [3] 0.005 | [4] -0.174 | [5] 0.035 | [6] -0.162 | [7] -0.033 | [8] -0.135 | [9] -0.04 | [10] 0.142 | [11] -0.067 | [12] 0.057 | [13] -0.065 | [15] -0.2 | [16] 0.026 | [17] -0.11 | [18] -0.065 | [19] -0.052 | [20] 0.008

WASHC2C, A0A096LPC5
inactive: [1] -0.144 | [2] -0.335 | [3] 0.093 | [4] -0.101 | [5] 0.13 | [6] -0.003 | [7] -0.016 | [8] -0.082 | [9] 0.283 | [10] 0.123 | [11] -0.084 | [12] -0.208 | [13] -0.06 | [14] -0.058 | [15] -0.015 | [16] -0.209 | [17] -0.113 | [18] 0.361 | [19] 0.001 | [20] -0.151

WDR43 (UniProt Q15061)
Chain of UniProt Q15061 (Q15061 whole entry, looked up): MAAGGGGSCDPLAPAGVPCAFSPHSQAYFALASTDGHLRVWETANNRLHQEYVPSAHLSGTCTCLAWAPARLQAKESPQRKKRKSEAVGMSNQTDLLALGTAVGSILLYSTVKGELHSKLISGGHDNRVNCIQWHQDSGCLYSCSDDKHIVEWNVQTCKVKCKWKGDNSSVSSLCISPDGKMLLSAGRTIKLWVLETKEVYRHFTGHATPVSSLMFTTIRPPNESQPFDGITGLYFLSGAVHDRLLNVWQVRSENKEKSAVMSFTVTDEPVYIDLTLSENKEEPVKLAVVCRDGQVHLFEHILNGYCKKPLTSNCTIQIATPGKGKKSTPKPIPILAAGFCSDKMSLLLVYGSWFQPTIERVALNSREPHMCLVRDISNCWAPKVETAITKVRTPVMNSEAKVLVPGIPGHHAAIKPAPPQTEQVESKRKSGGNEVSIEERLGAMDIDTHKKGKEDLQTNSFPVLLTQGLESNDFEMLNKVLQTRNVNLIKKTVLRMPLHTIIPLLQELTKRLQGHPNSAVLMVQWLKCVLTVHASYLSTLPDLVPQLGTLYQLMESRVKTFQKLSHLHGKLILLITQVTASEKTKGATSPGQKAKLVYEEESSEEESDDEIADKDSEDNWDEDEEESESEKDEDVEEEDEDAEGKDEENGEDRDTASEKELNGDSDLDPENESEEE
inactive: [1] -0.041 | [2] -0.052 | [3] -0.013 | [4] 0.033 | [5] 0.015 | [6] 0.102 | [7] -0.022 | [8] 0.013 | [9] 0.005 | [10] -0.024 | [11] 0.023 | [12] 0.03 | [13] 0.068 | [14] -0.023 | [15] -0.029 | [16] -0.078 | [17] 0.007 | [18] 0.051 | [19] -0.007 | [20] -0.027

TNPO2 (UniProt O14787)
Chain of UniProt O14787 (O14787 whole entry, looked up): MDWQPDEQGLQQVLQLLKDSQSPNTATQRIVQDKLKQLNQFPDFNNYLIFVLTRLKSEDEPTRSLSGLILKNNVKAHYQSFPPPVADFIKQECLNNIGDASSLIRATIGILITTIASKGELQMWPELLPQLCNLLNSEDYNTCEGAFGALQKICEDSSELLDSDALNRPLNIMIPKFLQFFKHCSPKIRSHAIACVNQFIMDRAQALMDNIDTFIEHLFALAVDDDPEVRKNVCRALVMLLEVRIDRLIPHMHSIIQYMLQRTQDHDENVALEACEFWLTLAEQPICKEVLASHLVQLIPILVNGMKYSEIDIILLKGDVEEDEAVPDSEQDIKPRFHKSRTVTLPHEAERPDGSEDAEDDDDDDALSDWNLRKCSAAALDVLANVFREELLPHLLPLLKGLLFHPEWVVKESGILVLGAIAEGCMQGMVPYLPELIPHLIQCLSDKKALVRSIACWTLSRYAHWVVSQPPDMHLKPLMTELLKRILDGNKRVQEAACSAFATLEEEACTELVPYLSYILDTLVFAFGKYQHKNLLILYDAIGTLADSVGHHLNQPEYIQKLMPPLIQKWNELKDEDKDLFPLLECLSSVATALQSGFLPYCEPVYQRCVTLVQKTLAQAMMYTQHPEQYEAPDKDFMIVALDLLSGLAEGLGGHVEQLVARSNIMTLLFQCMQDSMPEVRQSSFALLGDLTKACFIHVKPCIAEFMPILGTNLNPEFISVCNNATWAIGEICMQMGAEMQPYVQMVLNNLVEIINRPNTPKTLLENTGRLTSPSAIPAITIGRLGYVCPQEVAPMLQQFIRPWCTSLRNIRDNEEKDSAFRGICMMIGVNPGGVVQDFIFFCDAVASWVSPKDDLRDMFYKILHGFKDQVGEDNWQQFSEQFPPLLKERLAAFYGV
inactive: [1] -0.004 | [2] 0.129 | [3] -0.122 | [4] -0.111 | [5] -0.173 | [6] -0.087 | [7] -0.076 | [8] -0.011 | [9] -0.011 | [10] 0.043 | [11] 0.015 | [12] -0.174 | [13] -0.268 | [14] -0.054 | [15] 0.064 | [16] -0.008 | [17] 0.047 | [18] 0.059 | [19] -0.04 | [20] -0.124

TNFAIP8 isoform 4 (UniProt O95379)
Chain of UniProt O95379 (O95379 whole entry, looked up): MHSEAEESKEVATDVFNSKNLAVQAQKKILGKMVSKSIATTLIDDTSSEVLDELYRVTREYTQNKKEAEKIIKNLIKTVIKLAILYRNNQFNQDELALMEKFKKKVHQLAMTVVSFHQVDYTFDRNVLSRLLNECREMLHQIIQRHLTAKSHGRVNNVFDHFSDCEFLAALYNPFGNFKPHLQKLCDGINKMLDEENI
active: [16] 0.207
inactive: [1] -0.079 | [2] 0.014 | [3] -0.045 | [4] -0.095 | [5] -0.109 | [6] 0.007 | [7] 0.047 | [8] 0.005 | [9] -0.023 | [10] 0.031 | [11] -0.032 | [12] -0.091 | [13] -0.061 | [14] 0.029 | [15] 0.018 | [17] 0.012 | [18] 0.147 | [19] -0.073 | [20] 0.087

VARS2, A0A0G2JL52
inactive: [1] -0.051 | [2] 0 | [3] -0.043 | [4] 0.012 | [5] 0.009 | [6] 0.003 | [7] 0.037 | [8] -0.021 | [9] -0.01 | [10] -0.049 | [11] 0.013 | [12] -0.01 | [13] -0.087 | [14] -0.062 | [15] 0.028 | [16] 0.106 | [17] 0.006 | [18] -0.005 | [19] -0.048 | [20] -0.017

TPR (UniProt P12270)
active: [18] 0.3
inactive: [1] -0.011 | [2] -0.004 | [3] 0.056 | [4] 0.04 | [5] 0.158 | [6] 0.047 | [7] -0.184 | [8] -0.017 | [9] 0.002 | [10] 0.089 | [11] 0.09 | [12] -0.039 | [13] 0.06 | [14] -0.032 | [15] -0.019 | [16] -0.084 | [17] 0.008 | [19] 0.085 | [20] 0.005

WDR7 (UniProt Q9Y4E6)
Chain of UniProt Q9Y4E6 (Q9Y4E6 whole entry, looked up): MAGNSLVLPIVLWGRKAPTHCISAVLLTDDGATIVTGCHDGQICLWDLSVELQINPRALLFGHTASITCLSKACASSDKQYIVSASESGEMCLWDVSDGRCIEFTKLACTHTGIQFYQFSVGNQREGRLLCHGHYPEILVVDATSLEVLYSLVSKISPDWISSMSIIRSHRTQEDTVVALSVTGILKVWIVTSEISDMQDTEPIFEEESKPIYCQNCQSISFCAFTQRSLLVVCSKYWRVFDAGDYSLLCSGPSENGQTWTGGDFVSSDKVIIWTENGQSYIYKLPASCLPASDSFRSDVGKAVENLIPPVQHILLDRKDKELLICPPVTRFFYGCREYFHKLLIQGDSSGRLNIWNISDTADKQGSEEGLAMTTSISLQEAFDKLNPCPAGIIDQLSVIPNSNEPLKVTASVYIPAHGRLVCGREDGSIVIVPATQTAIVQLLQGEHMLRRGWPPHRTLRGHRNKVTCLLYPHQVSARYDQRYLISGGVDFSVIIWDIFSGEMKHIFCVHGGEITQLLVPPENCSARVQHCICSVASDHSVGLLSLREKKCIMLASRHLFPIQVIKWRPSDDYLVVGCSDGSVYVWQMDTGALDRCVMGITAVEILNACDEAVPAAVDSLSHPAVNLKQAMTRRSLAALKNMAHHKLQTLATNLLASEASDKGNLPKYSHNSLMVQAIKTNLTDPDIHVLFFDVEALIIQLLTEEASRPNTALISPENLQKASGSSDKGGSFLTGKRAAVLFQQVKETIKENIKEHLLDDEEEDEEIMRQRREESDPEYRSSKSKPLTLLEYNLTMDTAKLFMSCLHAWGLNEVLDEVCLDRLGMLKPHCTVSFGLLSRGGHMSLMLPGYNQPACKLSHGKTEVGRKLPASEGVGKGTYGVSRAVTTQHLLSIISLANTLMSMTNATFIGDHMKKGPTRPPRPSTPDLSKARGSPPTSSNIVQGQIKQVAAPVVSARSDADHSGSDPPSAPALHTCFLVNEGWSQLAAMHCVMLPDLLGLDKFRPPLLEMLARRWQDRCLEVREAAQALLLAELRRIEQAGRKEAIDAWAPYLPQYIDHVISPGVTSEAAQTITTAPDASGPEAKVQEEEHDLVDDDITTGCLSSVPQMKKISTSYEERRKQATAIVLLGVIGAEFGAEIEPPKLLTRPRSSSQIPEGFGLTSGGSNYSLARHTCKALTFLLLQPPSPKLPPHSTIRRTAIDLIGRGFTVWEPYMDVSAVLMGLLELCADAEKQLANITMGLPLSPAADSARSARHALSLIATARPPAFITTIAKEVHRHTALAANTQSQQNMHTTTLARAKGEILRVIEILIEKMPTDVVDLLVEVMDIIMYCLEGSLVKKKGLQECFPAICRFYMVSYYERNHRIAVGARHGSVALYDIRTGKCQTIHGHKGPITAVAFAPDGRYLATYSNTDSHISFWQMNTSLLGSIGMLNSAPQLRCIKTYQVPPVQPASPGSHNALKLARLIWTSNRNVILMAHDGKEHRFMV
inactive: [1] -0.034 | [2] 0.082 | [3] -0.089 | [4] -0.01 | [5] -0.058 | [6] -0.034 | [7] 0.085 | [8] -0.084 | [9] 0.058 | [10] -0.118 | [11] -0.227 | [12] -0.017 | [13] 0.104 | [14] -0.019 | [15] 0.008 | [16] 0.036 | [17] -0.125 | [18] 0.032 | [19] 0.119 | [20] -0.088

TSEN2 (UniProt Q8NCE0)
inactive: [1] 0.008 | [2] 0.032 | [3] -0.05 | [4] -0.112 | [5] -0.132 | [6] -0.034 | [7] 0.05 | [8] -0.013 | [9] -0.005 | [10] -0.16 | [11] 0.212 | [12] -0.008 | [13] -0.126 | [14] -0.024 | [15] 0.052 | [16] -0.003 | [17] 0.005 | [18] 0.197 | [19] -0.015 | [20] 0.008

TP53BP1 isoform 2 (UniProt Q12888)
inactive: [1] 0.004 | [2] 0.008 | [3] -0.001 | [4] -0.011 | [5] -0.009 | [6] -0.027 | [7] -0.064 | [8] -0.014 | [9] 0.016 | [10] -0.002 | [11] 0.014 | [12] -0.056 | [13] -0.072 | [14] -0.008 | [15] 0.018 | [16] 0.031 | [17] 0.074 | [18] 0.117 | [19] -0.035 | [20] -0.029

TMEM70 (UniProt Q9BUB7)
inactive: [1] -0.141 | [2] 0.026 | [3] 0.028 | [4] -0.003 | [5] -0.094 | [6] 0.018 | [7] 0.06 | [8] 0.023 | [9] -0.02 | [10] 0.017 | [11] -0.058 | [12] -0.125 | [13] -0.162 | [14] -0.137 | [15] 0.005 | [16] 0.031 | [17] 0.047 | [18] 0.019 | [19] -0.045 | [20] -0.003
